Reference: ChEMBL document CHEMBL3988442, “University of Dundee, Small-Polar-MMV Screening Library” (2021)
For part of these data: Entries with a potency or affinity are not part of this list.

Assays:
Parameters in all cases: scale not given: direction of the effect not stated beside the values
[1] = biological target: Protein translocase subunit SecA (Escherichia coli (strain K12)) (UniProt P10408); experiment: Assay to Identify E. coli SecA ATPase Inhibitors; type: functional; settings: 30 µM
Protein translocase subunit SecA (Escherichia coli (strain K12)), sequence (P10408 whole entry): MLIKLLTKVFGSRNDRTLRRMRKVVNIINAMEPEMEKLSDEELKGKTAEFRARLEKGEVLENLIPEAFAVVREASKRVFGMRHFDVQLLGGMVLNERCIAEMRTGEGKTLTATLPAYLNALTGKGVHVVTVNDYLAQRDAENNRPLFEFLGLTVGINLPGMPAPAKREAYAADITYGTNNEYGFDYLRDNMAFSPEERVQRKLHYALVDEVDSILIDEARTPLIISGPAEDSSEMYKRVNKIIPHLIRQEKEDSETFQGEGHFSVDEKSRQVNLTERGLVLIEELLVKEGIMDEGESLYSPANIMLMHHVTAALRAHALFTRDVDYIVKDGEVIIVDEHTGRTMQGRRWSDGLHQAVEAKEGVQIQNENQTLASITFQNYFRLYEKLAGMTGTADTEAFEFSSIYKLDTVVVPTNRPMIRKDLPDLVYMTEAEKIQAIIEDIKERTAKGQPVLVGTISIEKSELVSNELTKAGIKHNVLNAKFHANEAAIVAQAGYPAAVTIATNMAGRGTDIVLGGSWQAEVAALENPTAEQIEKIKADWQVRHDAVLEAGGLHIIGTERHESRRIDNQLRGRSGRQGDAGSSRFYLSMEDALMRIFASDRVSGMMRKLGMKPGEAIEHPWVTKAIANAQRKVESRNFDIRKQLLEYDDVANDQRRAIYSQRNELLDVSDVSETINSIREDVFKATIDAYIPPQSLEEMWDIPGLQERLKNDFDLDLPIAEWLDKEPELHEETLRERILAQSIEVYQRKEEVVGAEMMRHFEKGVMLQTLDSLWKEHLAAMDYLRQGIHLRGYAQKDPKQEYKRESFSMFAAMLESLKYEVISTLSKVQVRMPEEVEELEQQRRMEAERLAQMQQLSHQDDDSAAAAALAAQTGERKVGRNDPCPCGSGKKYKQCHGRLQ

[2] = biological target: T1, Ubiquitin-activating enzyme e1, putative (Leishmania donovani (strain BPK282A1)) (UniProt E9BSI1); experiment: Leishmania donovani Ubiquitin Activating Enzyme (LdE1); type: functional; settings: 30 µM
T1 sequence (whole entry): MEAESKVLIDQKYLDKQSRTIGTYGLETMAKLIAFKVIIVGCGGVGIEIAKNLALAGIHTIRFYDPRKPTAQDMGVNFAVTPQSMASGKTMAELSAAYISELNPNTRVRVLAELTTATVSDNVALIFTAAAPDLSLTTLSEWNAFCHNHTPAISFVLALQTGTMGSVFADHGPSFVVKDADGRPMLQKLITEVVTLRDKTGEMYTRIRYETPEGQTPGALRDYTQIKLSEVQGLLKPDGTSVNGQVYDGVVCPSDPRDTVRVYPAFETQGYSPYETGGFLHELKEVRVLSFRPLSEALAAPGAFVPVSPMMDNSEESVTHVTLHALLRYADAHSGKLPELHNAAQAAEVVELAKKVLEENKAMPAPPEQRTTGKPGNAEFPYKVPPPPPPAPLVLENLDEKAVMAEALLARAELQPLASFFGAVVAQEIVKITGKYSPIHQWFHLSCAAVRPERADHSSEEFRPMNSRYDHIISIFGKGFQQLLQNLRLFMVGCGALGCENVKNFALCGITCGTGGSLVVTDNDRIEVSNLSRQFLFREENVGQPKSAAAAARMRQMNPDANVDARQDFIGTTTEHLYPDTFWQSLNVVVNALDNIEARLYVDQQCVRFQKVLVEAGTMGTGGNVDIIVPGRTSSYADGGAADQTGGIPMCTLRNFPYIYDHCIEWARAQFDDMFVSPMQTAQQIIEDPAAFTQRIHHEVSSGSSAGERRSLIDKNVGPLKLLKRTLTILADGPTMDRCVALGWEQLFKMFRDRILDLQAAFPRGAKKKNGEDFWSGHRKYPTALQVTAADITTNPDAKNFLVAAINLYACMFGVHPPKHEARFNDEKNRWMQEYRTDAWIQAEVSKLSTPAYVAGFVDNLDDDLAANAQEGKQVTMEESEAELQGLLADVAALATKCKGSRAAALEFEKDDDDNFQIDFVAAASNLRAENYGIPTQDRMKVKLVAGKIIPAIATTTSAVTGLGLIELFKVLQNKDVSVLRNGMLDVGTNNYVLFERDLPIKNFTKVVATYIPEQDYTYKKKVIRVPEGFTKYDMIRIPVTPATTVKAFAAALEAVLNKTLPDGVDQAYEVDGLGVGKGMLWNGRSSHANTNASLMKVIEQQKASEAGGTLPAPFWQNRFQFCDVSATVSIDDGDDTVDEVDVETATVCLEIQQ

[3] = biological target: T2, Aspartate--tRNA(Asp/Asn) ligase (Mycobacterium tuberculosis (strain ATCC 25618 / H37Rv)) (UniProt P9WFW3); experiment: Assay for Asp RNA synthetase-1 from Mycobacterium tuberculosis; type: functional; settings: 30 µM; also: in the data most compounds retested in dose-response had high values
T2 sequence (whole entry): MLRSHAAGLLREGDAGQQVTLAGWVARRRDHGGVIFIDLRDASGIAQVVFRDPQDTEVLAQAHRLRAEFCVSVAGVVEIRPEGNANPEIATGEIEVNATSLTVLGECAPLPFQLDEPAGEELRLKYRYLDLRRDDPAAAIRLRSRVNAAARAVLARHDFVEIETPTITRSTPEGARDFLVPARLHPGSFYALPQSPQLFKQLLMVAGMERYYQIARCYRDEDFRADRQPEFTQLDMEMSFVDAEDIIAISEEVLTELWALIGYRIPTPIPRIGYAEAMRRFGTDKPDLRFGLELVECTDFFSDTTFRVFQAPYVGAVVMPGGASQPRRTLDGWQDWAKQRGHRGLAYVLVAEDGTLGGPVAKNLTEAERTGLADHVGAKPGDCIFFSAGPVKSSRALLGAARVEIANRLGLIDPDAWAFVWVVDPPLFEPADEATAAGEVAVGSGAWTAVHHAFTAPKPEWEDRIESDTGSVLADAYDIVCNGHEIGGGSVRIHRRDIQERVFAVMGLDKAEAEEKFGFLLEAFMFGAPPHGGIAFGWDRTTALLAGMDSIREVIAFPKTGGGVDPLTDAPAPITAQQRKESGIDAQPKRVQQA

[4] = biological target: Sialic acid-binding Ig-like lectin 9 (Homo sapiens) (UniProt Q9Y336); experiment: Hs-Siglec9 ALPHAscreen SOP 20170721; settings: 10 µM
Sialic acid-binding Ig-like lectin 9 (Homo sapiens), sequence (Q9Y336 whole entry): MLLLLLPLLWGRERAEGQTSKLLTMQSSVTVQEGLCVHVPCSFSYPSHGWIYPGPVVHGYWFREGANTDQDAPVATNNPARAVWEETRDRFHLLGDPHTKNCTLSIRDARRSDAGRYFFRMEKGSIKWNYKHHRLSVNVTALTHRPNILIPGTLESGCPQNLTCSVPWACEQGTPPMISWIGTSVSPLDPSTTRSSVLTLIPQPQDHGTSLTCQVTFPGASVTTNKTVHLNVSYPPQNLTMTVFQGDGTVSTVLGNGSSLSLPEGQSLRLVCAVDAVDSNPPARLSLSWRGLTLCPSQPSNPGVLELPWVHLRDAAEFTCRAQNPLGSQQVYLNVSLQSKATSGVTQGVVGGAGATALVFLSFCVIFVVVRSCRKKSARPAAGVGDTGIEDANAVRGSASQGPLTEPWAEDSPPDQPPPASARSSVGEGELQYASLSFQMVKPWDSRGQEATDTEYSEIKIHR

[5] = test system: Trypanosoma cruzi; experiment: Trypanosoma cruzi phosphomannomutase and mannose-1-phosphate guanylyltransferase assay; type: functional; settings: 10 µM
[6] = biological target: T3, Arginase-2, mitochondrial (Homo sapiens) (UniProt P78540); experiment: in vitro enzyme assay to detect the production of urea directly proportional to the activity of Arginase II; type: functional; settings: 33.3 µM; also: in the data most compounds retested in dose-response had high values
T3 sequence (whole entry): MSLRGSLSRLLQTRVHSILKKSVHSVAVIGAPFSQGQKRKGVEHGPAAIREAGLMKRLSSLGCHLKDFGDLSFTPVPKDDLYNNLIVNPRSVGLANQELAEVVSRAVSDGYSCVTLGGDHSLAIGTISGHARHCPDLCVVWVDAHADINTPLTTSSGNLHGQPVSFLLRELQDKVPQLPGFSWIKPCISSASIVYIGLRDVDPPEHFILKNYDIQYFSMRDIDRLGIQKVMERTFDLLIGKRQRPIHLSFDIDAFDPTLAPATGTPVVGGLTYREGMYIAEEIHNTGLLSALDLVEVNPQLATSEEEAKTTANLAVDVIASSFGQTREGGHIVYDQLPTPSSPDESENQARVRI

[7] = biological target: T4, Proteasome subunit beta (Trypanosoma cruzi) (UniProt O96673); experiment: Trypanosoma cruzi proteasome chymotrypsin-like activity (TcProtChymo) assay.; also: in the data most compounds retested in dose-response had high values; type: functional; settings: 9.37 µM
T4 sequence (whole entry): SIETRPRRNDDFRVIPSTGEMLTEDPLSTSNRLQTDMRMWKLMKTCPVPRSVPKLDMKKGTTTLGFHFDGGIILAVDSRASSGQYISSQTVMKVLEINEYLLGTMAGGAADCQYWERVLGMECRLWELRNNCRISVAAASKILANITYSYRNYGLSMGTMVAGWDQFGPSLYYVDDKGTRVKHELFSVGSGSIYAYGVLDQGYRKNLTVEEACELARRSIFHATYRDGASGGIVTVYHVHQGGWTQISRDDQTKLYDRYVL

[8] = species on record: Homo sapiens; experiment: To identify inhibition of the IFN signalling (Jak-Stat) pathway via expression of an eGFP reporter gene under the control of an IFN-stimulated response element (ISRE) containing MxA promoter.; type: functional; settings: 30 µM
[9] = biological target: Shiga toxin 2 (Escherichia coli O157:H7) (UniProt P09385+P09386); experiment: E. coli 0.157:H7 Shiga Toxin SOP - stx2 screening assay; type: functional; settings: 30 µM
[10] = biological target: T5, Tyrosyl-tRNA synthetase, putative (Trypanosoma cruzi (strain CL Brener)) (UniProt Q4DSP6); experiment: Trypanosoma cruzi tyrosyl tRNA synthetase (TcYRS) _High Tyrosine SOP; type: functional; settings: 30 µM; also: in the data most compounds retested in dose-response had high values
T5 sequence (whole entry): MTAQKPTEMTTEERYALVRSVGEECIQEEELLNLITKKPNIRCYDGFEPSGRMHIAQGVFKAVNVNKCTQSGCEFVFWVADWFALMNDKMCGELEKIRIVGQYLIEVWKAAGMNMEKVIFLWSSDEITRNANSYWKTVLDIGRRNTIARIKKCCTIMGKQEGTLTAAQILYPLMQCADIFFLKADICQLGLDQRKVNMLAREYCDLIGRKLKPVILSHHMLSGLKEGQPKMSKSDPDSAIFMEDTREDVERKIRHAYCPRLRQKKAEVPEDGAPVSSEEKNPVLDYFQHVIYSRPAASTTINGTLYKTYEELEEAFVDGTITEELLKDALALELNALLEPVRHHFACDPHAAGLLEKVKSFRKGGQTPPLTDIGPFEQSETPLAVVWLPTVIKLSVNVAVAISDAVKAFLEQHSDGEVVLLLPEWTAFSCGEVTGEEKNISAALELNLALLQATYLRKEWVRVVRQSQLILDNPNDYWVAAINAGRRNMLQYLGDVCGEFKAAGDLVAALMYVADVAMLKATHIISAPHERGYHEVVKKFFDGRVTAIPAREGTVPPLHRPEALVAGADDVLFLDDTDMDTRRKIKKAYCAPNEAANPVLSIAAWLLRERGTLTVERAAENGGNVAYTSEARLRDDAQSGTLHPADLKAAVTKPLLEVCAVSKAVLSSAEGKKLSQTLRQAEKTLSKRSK

[11] = biological target: T5, Tyrosyl-tRNA synthetase, putative (Trypanosoma cruzi (strain CL Brener)); experiment: Trypanosoma cruzi tyrosyl tRNA synthetase (TcYRS) SOP; type: functional; settings: 30 µM
[12] = biological target: Chromo domain-containing protein 1 (Saccharomyces cerevisiae (strain ATCC 204508 / S288c) (Baker's yeast)) (UniProt P32657); experiment: ScCHD-1 Enzyme Inhibition Assay; type: functional; settings: 30 µM; also: in the data most compounds retested in dose-response had high values
Chromo domain-containing protein 1 (Saccharomyces cerevisiae (strain ATCC 204508 / S288c) (Baker's yeast)), sequence (P32657 whole entry, the tested form may be a part): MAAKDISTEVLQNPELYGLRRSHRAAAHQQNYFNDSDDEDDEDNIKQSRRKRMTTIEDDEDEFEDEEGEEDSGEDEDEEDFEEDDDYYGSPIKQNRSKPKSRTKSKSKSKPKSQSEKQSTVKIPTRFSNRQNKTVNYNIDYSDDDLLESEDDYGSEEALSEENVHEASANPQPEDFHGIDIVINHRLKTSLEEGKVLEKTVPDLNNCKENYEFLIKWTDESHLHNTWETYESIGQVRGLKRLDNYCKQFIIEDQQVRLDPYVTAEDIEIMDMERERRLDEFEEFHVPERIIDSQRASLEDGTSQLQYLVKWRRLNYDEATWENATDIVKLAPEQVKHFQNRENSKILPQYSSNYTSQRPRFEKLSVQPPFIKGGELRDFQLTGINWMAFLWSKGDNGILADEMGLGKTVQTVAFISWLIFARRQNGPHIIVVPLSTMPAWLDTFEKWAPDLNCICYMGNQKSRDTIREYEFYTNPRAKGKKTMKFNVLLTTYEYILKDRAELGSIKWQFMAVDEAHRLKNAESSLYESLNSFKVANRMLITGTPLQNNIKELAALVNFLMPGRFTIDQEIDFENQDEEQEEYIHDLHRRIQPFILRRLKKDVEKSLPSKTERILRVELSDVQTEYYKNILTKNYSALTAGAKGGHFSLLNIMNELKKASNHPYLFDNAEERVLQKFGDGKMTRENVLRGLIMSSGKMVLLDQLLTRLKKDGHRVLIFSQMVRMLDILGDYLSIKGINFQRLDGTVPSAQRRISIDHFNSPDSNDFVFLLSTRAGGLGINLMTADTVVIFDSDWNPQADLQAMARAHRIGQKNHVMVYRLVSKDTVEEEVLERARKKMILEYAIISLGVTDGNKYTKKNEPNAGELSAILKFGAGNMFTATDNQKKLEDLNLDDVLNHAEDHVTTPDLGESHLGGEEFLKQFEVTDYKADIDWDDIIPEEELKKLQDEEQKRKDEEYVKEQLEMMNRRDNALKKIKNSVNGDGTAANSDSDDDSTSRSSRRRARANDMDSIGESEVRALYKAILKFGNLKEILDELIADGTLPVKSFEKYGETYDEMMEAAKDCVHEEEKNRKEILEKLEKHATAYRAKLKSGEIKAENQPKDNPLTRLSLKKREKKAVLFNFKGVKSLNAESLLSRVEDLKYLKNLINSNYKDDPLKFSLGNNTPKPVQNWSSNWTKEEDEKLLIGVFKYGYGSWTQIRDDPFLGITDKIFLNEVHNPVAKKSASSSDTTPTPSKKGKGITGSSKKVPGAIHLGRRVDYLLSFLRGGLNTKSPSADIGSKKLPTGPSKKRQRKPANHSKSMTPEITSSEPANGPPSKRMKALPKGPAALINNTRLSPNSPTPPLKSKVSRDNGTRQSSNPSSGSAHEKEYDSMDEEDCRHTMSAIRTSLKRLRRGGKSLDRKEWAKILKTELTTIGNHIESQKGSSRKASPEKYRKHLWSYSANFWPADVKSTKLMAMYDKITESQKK

[13] = biological target: AMP-activated protein kinase, AMPK (Homo sapiens) (UniProt P54646+O43741+P54619+Q9UGJ0+Q9Y478+Q13131+Q9UGI9); experiment: AMP-dependent Kinase enzyme assay. An in vitro enzyme assay that detects ADP turnover that is directly proportional to AMPK activity. This uses naive AMPK that is activated during the assay with MK-8722; type: functional; settings: 30 µM

SMILES	Percent Effect [1]	Percent Effect [2]	Percent Effect [3]	Percent Effect [4]	Percent Effect [5]	Percent Effect [6]	Percent Effect [7]	Percent Effect [8]	Percent Effect [9]	Percent Effect [10]	Percent Effect [11]	Percent Effect [12]	Percent Effect [13]
COc1ccc(Cl)cc1CC(=O)N1CCN(CCO)CC1	-6.68%	10.4%	1.78%	0.349%	-4.1%	4.71%	0.877%	12.1%	-8.21%	-1.96%	-2.35%	2.44%	–
Cc1cc(CN2CC[C@H]3C[C@H](C(=O)N(C)C)O[C@@H]3C2)no1	-4.45%	3.9%	-0.0763%	14.4%	5.36%	12.6%	13.3%	-6.77%	-6.84%	2.63%	-5.13%	20.4%	–
CC(=O)N1CCN(Cc2ccccn2)CC2(CC(=O)N(C)C2)C1 (stereo not given)	-0.0517%	-29.9%	-4.78%	4%	0.938%	-1.37%	3.35%	-20.2%	2.99%	6.76%	7.5%	-1.54%	–
COCCN1C[C@@H]2CN(Cc3cccc(C)n3)C[C@@H]2C1=O	-2.33%	-1.3%	1.39%	0.23%	-24.2%	2.28%	16.1%	1.2%	-2.04%	7.73%	12.5%	-8.2%	–
CC(C)c1nccc([C@H]2C[C@@H]3CCN(Cc4ccco4)C[C@H]3O2)n1	-6.35%	-3.9%	9.38%	3.38%	4.58%	-7.69%	14.4%	3.14%	5.36%	6.84%	15.4%	1.21%	–
CCN1CCC2(CCC1=O)CN(c1ccnc(SC)n1)CCN2C (stereo not given)	-7.58%	5.33%	-3.27%	13%	-0.682%	6.25%	11.2%	7.14%	–	3.83%	8.64%	-7.61%	2.15%
CCc1nc(CC(=O)N2CCCC2CN2CCCC2)cs1 (stereo not given)	-0.0825%	0%	-3.69%	1.63%	-2.01%	5.32%	11.1%	-4.98%	-5.61%	2.63%	2.56%	-5.66%	–
Cc1cccc(CN2C(=O)C[C@H]3[C@@H]2CCN3Cc2ccccn2)n1	0.959%	22.1%	3.98%	-1.08%	-1.13%	-1.83%	12.8%	-7.67%	-19.3%	-0.966%	20%	-6.04%	–
CSc1nccc(N2CCN(C)C3(CCNC(=O)CC3)C2)n1 (stereo not given)	-5.63%	8%	-0.126%	2.82%	-1.66%	5.73%	12.6%	-2.91%	–	3.83%	13.6%	-6.95%	-1.22%
COc1ccc(C(=O)C2CCCN(Cc3ccncc3)C2)c(OC)c1 (stereo not given)	-6.33%	5.41%	-0.276%	12.6%	5.33%	15%	5.31%	10.7%	11%	5.85%	12.2%	83.7%	–
